# High-throughput results (PubChem BioAssay)
# A selection: hits, their analogues and other compounds. The true share with any hit is near 2.3%.
# CHRM1 PAM: positive allosteric modulators of human M1 muscarinic receptor. P11229. CHO-K1 hM1, Fluo-8 calcium fluorescence, ACh EC20; 0% = ACh EC20, 100% = maximal ACh. activation, % at 3 µM. 0.088% of 360,000 active. AID 588819; in the data active means activation above about 19%, passing the limit was not always enough
# Target sequence (P11229 whole entry, looked up): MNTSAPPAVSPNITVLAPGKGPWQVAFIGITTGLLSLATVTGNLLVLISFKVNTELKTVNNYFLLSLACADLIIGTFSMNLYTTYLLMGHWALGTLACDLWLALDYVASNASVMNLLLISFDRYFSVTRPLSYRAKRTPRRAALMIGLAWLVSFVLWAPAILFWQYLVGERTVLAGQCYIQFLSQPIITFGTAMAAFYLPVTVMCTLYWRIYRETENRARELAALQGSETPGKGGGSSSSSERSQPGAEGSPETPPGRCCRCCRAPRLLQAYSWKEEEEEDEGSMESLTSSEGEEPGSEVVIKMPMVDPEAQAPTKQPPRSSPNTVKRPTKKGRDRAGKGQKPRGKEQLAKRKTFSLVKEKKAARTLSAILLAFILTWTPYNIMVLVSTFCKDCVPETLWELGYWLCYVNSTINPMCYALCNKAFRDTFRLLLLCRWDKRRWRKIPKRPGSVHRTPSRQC
# CHO-K1 Ca antag: counter-screen for M1 antagonists: effect in parental CHO-K1 cells; ATP-induced calcium, Fluo-8 fluorescence; 0.6% of 360,000 active; inhibition, % at 3 µM;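 active means inhibition above a per-plate cutoff, the plate's mean sample inhibition plus 3 SD, cut at about 24% in these data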;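 further: 0% = DMSO plus EC80 ATP and 100% = DMSO alone without ATP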
# CHRM1 agonist: human M1 muscarinic receptor agonism; activation, % at 3 µM; CHO-K1 hM1, Fluo-8 calcium fluorescence, agonist mode; 0% DMSO, 100% acetylcholine EC100; P11229; 0.33% of 360,000 active;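 active means activation above the run's mean compound activation plus 3 SD, cut at about 16% in these data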;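 further: peak over basal fluorescence ratio within a 140 s kinetic read after compound addition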
# CHO-K1 Ca PAM: M1 PAM counterscreen hit in parental CHO-K1 cells; activation, % at 3 µM; ATP EC20, Fluo-8 calcium fluorescence; 0% at ATP EC20, 100% at ATP max; 0.02% of 360,000 active; AID 602247;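 active means activation above the run cutoff, the mean activation of all test compounds plus 3 SD, cut at about 40% in these data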;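 further: peak over basal fluorescence ratio in a 140 s read after ATP addition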
# M1 ag parental: counter-screen for M1 agonists: effect in parental CHO-K1 cells | 0.48% of 360,000 active | Fluo-8 calcium fluorescence; scaled to maximal ATP response, vehicle zero | activation, % at 3 µM | AID 602248; in the data active means activation above about 15%;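 further: untransfected CHO-K1 host cells lacking M1 receptor as counterscreen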
# M1 antag: antagonists of human M1 muscarinic receptor; P11229; CHO-K1 hM1, Fluo-8 calcium fluorescence, ACh EC80 antagonist; inhibition, % at 3 µM; 1.3% of 360,000 active; AID 588852;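 active means percent inhibition above its own plate's cutoff, namely the mean of that plate's compound wells plus 3 SD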;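 further: peak over basal fluorescence ratio during 140 s after agonist addition; 0% = ACh EC80 plus DMSO and 100% = DMSO alone without agonist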
# * marks the source's active call; other numbers are inactive results.
SMILES,CHRM1 PAM,CHO-K1 Ca antag,CHRM1 agonist,CHO-K1 Ca PAM,M1 ag parental,M1 antag
COc1ccc(C(=O)NCC(c2ccco2)N2CCc3ccccc32)cc1 (stereo not given),7.2,-11.1,-6.0,17.6,-0.7,-17.9
NC(=O)COC(=O)c1ccc(Cl)c(S(=O)(=O)N2CCCCCC2)c1,6.0,-15.6,-4.4,5.6,1.2,-5.1
COc1ccc(NC(=O)c2cccc(N3C(=O)C4C5C=CC(C6CC56)C4C3=O)c2)cc1 (stereo not given),-14.7,7.8,4.5,-18.7,15.4*,19.9
N#C/C(=C/c1ccc(-c2ccc(S(N)(=O)=O)cc2)o1)C(=O)Nc1ccccc1,-15.2,28.1*,-3.0,11.2,3.9,23.4
C=C(C)CN(CC)C(=O)COc1ccc(S(=O)(=O)Nc2ccc(OC)cc2)cc1,3.0,-2.4,20.6*,8.9,7.9,-0.2
CCOC(=O)c1sc(NC(C)=O)cc1C,8.3,-7.9,-2.6,14.9,0.4,-13.9
CC(C)Oc1cc(F)ccc1-c1cc(C(=O)Nc2cccc(C(F)(F)F)c2)[nH]n1,-22.2,11.2,-4.1,-13.7,0.0,35.4*
Cc1ccccc1OCCCN1C(=O)C(=O)c2cccc(C)c21,7.3,-1.6,21.8*,20.1,3.2,-11.4
CCc1ccccc1NC(=S)N1CCCCCC1,-7.8,-4.3,-3.5,8.8,0.1,22.4
CC(=NNC(=O)c1ccncc1)c1ccc2ccccc2c1O,-26.8,15.5,70.4*,-20.4,68.8*,28.8
O=C(c1ccoc1)N1CCC2(CCCN(Cc3ccc(F)c(F)c3)C2)C1 (stereo not given),-22.0,-3.6,-6.0,5.8,0.3,54.7*
N[C@@H](C(=O)N[C@@H]1C(=O)N2C(C(=O)O)=C(Cl)CS[C@H]12)c1ccccc1,-2.8,-0.5,17.7*,11.8,0.8,-27.7
CC(C)CN1C(=S)SC(C)(C)C1n1oc(=O)n(-c2ccccc2)c1=O (stereo not given),-5.0,1.1,-9.4,4.5,0.0,1.8
CC(Oc1ccc(Br)cc1)C(=O)Nc1ccc(S(=O)(=O)Nc2nccs2)cc1 (stereo not given),3.5,7.2,15.4,11.9,10.4,16.5
CCCCN1C(=N)N([C@@H](CCC)CN2CCC[C@H]2CN2C(N)=NC[C@@H]2Cc2ccccc2)C[C@H]1Cc1ccccc1,-35.0,-15.1,-13.3,16.8,-0.2,36.4*
COc1cccc(NC(=S)N2CCN(S(C)(=O)=O)CC2)c1,8.1,-3.8,0.4,4.4,0.9,-11.6
CC(=O)NCCc1ccc(C(=O)CSc2nnc(C3CC3)n2C2CC2)cc1,2.4,-6.4,0.0,16.6,0.9,8.0
CCCC1NC(=O)c2cccnc2-n2c1nc1ccc(C)cc1c2=O (stereo not given),4.0,-4.2,-3.3,16.6,0.9,-15.7
CCC(C)(C#CCN1CCCCC1)OC(C)=O (stereo not given),-22.7,0.8,-13.2,4.3,0.3,21.6
O=C(NC1CCCCC1)Sc1ccc(Cl)cc1,4.3,23.8*,-0.6,-4.5,0.0,-2.3
CCN(CC)C(=O)[C@H]1CC(CC(=O)NCC23CC4CC(CC(C4)C2)C3)C(=O)N2CCc3c([nH]c4ccccc34)[C@]12C (stereo not given in full),8.9,-7.2,-0.5,16.6,0.1,-12.5
c1ccc(Sc2ccccc2CN2CCCC2)cc1,-24.1,2.2,-8.6,3.8,0.7,78.9*
COc1ccc(OC)c(NC(=O)C2C3C=CC(C3)C2C(=O)NCc2cccnc2)c1 (stereo not given),-6.1,-8.4,-5.9,17.8,0.4,4.1
COc1ccc(CCNc2ncnc3[nH]ncc23)cc1OC,-9.7,-7.3,2.9,19.5,4.2,-15.8
O=C(Nc1cccc(-c2cnc3ccccc3n2)c1)c1ccccc1,3.7,13.3,1.6,-15.3,0.0,-4.1
Cc1cc(C)n(C(C)CNC(=O)c2ccc3c(c2)OCO3)n1 (stereo not given),4.1,-11.0,1.5,9.0,1.4,-8.7
Cc1ccc(OCCCCNC2CCCC(C)C2C)c(C)c1 (stereo not given),-32.4,4.4,-14.4,13.9,4.5,48.3*
COc1ccc(Cl)cc1NC(=O)CCS(=O)(=O)c1ccc(C)cc1,10.9,-10.4,-3.2,13.9,0.5,-7.0
CCCn1c(SCC(=O)Nc2cc(S(=O)(=O)N3CCCCC3)ccc2C)n[nH]c1=O,-1.0,7.2,-3.5,-6.6,0.1,1.1
Cc1cc(C)nc(NS(=O)(=O)c2ccc(NC(=O)Cc3ccccc3)cc2)n1,-12.0,23.9*,-3.9,-9.7,4.9,15.2
